Only some compounds are listed: those with a hit (about 3.4% of all), similar ones and a draw of the others.
pPAFAH inh: pPAFAH enzyme inhibitors, primary screen, biochemical, fluorescence polarization, human; Platelet-activating factor acetylhydrolase (Homo sapiens), Q13093; recombinant pPAFAH, FP-rhodamine probe fluorescence polarization; inhibition, % at 3.39 µM; hit rate 1.5% among 330,000; AID 463082, 2010;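 active means inhibition above the mean inhibition across the screen plus 3 SD, cut at about 25% in these data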;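 further: inhibitors block binding of the rhodamine activity-based probe so polarization drops; 0% = enzyme with DMSO and 100% = wells lacking pPAFAH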
Target sequence (Q13093 whole entry, looked up): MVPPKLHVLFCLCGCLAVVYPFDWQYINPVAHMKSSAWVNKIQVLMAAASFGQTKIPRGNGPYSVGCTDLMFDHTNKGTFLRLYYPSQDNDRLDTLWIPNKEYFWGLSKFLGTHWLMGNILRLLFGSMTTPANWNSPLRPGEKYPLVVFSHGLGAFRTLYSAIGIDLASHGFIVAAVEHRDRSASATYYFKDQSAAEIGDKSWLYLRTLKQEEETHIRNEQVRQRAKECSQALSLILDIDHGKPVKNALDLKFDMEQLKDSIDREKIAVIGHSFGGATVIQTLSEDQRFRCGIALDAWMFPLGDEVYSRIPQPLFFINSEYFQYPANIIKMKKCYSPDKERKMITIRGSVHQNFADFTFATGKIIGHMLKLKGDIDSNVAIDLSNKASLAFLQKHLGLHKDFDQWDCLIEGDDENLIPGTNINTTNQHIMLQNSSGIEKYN
PP5 inh: PP5 phosphatase inhibitors, primary screen, biochemical, fluorescence. Serine/threonine-protein phosphatase 5 (Homo sapiens), P53041. purified PP5c, OMFP substrate fluorescence. inhibition, % at 6.7 µM. hit rate 0.18% among 320,000;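 active means inhibition above the campaign's mean inhibition across all tested compounds plus 3 SD, cut at about 9.5% in these data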;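 further: 0% = DMSO only and 100% = 100 µM cantharidin control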
PAFAH1B3 FP inh: PAFAH1B3 enzyme inhibitors, primary screen, biochemical, fluorescence polarization, human | recombinant PAFAH1B3, FP-rhodamine probe | inhibition, % at 3.39 µM | hit rate 0.28% among 340,000;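 active means inhibition above the screen-wide average of all tested compounds plus 3 SD, cut at about 25% in these data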;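 further: 0% = enzyme with DMSO only and 100% = wells lacking PAFAH1B3 protein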
PP1 inh: PP1-alpha phosphatase inhibitors, primary screen, counter-screen for PP5 inhibitor project, biochemical, fluorescence, OMFP substrate, single point; AID 2235, 2010; purified PP1alpha; Serine/threonine-protein phosphatase PP1-alpha catalytic subunit (Homo sapiens), P62136; inhibition, % at 6.7 µM; hit rate 0.9% among 320,000;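 active means inhibition above the mean inhibition of all tested compounds plus 3 SD, computed separately for each screening campaign, cut at about 15% in these data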
PAFAH1B2 FP inh: PAFAH1B2 enzyme inhibitors, primary screen, biochemical, fluorescence polarization, human | Platelet-activating factor acetylhydrolase IB subunit alpha2 (Homo sapiens), P68402 | recombinant PAFAH1B2, FP-rhodamine activity probe | inhibition, % at 3.39 µM | hit rate 1.2% among 340,000 | AID 492953, 2010;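 active means inhibition above the mean of all tested compounds plus 3 SD, cut at about 24% in these data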;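 further: 0% = enzyme with DMSO and 100% = wells lacking PAFAH1B2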
Target sequence (P68402 whole entry, looked up): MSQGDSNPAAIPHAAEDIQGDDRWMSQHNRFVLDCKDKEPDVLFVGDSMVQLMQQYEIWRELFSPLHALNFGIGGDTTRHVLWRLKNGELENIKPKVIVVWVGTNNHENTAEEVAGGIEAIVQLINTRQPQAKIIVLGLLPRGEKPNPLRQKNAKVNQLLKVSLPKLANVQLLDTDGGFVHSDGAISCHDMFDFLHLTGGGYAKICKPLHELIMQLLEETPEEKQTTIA
PAFAH2 inh: PAFAH2 enzyme inhibitors, primary screen, biochemical, fluorescence polarization, human | Platelet-activating factor acetylhydrolase 2, cytoplasmic (Homo sapiens), Q99487 | recombinant PAFAH2, FP-rhodamine activity probe | inhibition, % at 3.39 µM | hit rate 0.99% among 340,000 | AID 492956, 2010;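 active means inhibition above the mean over all tested compounds plus 3 SD, cut at about 30% in these data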;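 further: inhibitors block probe labeling of enzyme so polarization drops; 0% = enzyme with DMSO and 100% = wells lacking PAFAH2 protein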
PAFAH2 confirm: PAFAH2 enzyme inhibitors, confirmation, biochemical, fluorescence polarization, human | AID 493030, 2011 | shares compounds with PAFAH2 inh | hit rate 65% among 2,300 | inhibition, % at 3.39 µM | recombinant PAFAH2, FP-rhodamine activity probe;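 active means mean inhibition over three repeats above a set limit taken from the earlier primary screen, cut at about 30% in these data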;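 further: inhibitor blocks binding of rhodamine activity probe so polarization falls; 0% = enzyme with DMSO and 100% = wells lacking PAFAH2 protein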
* hit, by the source's call.

Results for CCN(CC)c1ccc(C(=O)OCC(=O)N2CCCC2)cc1 ?
pPAFAH inh: 11.1; PP5 inh: -0.7; PAFAH1B3 FP inh: 3.4; PP1 inh: 0.3; PAFAH1B2 FP inh: -0.2; PAFAH2 inh: 35.9*; PAFAH2 confirm: 19.8

What do the screens show for `COc1ccccc1N=Nc1nc(-c2ccccc2)c(-c2ccccc2)[nH]1`?
pPAFAH inh: 6.0; PP5 inh: 3.8; PAFAH1B3 FP inh: -7.8; PP1 inh: 5.1; PAFAH1B2 FP inh: -3.8; PAFAH2 inh: 1.6

How did COc1cccc(/C=C/C(=O)OCC(=O)NCCC2=CCCCC2)c1OC do in these assays?
pPAFAH inh: 14.4; PAFAH1B3 FP inh: -1.3; PAFAH1B2 FP inh: -0.9; PAFAH2 inh: 65.7*; PAFAH2 confirm: 55.4*

What do the screens show for `O=C1Nc2ccccc2C(O)(C(=O)NCc2ccco2)N1c1ccc(Cl)c(Cl)c1` (stereo unspecified)?
pPAFAH inh: 5.8; PP5 inh: -7.5; PAFAH1B3 FP inh: 8.4; PP1 inh: -1.5; PAFAH1B2 FP inh: 5.1; PAFAH2 inh: 4.5

Results for CCCCNCCS(=O)(=O)NCc1ccc(OC)cc1 ?
PAFAH1B3 FP inh: 8.6; PAFAH1B2 FP inh: 7.3; PAFAH2 inh: -7.1

How did O=C1C(F)=CC(COC(c2ccccc2)(c2ccccc2)c2ccccc2)OC1n1cc(F)c(=O)[nH]c1=O (stereo unspecified) do in these assays?
PAFAH1B3 FP inh: -3.7; PAFAH1B2 FP inh: 3.7; PAFAH2 inh: 3.1

What do the screens show for `O=C(COC(=O)Cn1cc(C(F)(F)F)ccc1=O)Nc1ccc(Br)cc1F`?
PAFAH1B3 FP inh: 7.1; PAFAH1B2 FP inh: 1.7; PAFAH2 inh: 12.4

What do the screens show for `O=c1[nH]c2cc(C(F)(F)F)ccc2n1-c1cc(C(F)(F)F)ccc1O`?
pPAFAH inh: 12.8; PP5 inh: -8.3; PAFAH1B3 FP inh: -3.1; PP1 inh: 4.3; PAFAH1B2 FP inh: 2.0; PAFAH2 inh: 49.1*; PAFAH2 confirm: 41.7*

What do the screens show for `O=C(COC(=O)c1ccc2ncsc2c1)Nc1cc(Cl)ccc1F`?
PAFAH1B3 FP inh: 4.0; PAFAH1B2 FP inh: 1.6; PAFAH2 inh: 66.4*; PAFAH2 confirm: 60.2*

How did COc1ccc(C(=O)OCC(=O)Nc2ccc3c(c2)OCCO3)c(OC)c1 do in these assays?
pPAFAH inh: 0.6; PP5 inh: 1.9; PAFAH1B3 FP inh: 2.8; PP1 inh: -1.1; PAFAH1B2 FP inh: 4.2; PAFAH2 inh: 55.1*; PAFAH2 confirm: 50.3*

What do the screens show for `Cc1nc(SCC(=O)NC2(C#N)CCCC2)n(CC(C)C)c1C`?
PAFAH1B3 FP inh: 3.4; PAFAH1B2 FP inh: -3.8; PAFAH2 inh: 0.5

What do the screens show for `CN(C)S(=O)(=O)c1cccc(C(=O)OCC(=O)Nc2ccc3c(c2)OCCO3)c1`?
pPAFAH inh: 11.2; PP5 inh: 1.3; PAFAH1B3 FP inh: -2.1; PP1 inh: -0.1; PAFAH1B2 FP inh: 1.8; PAFAH2 inh: 41.2*; PAFAH2 confirm: 39.5*

Results for O=C1CCCC(O)=C1N=Nc1ccc(Cl)c(Cl)c1 ?
pPAFAH inh: 5.8; PP5 inh: 1.3; PAFAH1B3 FP inh: -2.1; PP1 inh: -1.2; PAFAH1B2 FP inh: 4.1; PAFAH2 inh: 33.0*; PAFAH2 confirm: 8.8

Results for Cn1c(=O)c(C(=O)c2ccccc2)c(O)c2ccccc21 ?
pPAFAH inh: -4.2; PP5 inh: -0.2; PP1 inh: -3.5

Results for COc1cc(/C=C/C(=O)OCC(=O)NCc2ccco2)ccc1O ?
pPAFAH inh: 6.2; PP5 inh: -0.8; PAFAH1B3 FP inh: 4.0; PP1 inh: -1.5; PAFAH1B2 FP inh: 4.1; PAFAH2 inh: 65.9*; PAFAH2 confirm: 45.5*

What do the screens show for `O=C(NC1CCCCC1)C(c1ccc2ncccc2c1)N(Cc1ccc2c(c1)OCO2)C(=O)c1cccs1` (stereo unspecified)?
pPAFAH inh: 6.1; PP5 inh: 0.9; PAFAH1B3 FP inh: -4.5; PP1 inh: -3.7; PAFAH1B2 FP inh: 2.8; PAFAH2 inh: 11.8

Results for CC(NC(=O)COC(=O)c1ccc(CO)cc1)C1CC2CCC1C2 (stereo unspecified) ?
pPAFAH inh: 0.9; PP5 inh: 0.3; PAFAH1B3 FP inh: 2.0; PP1 inh: -0.4; PAFAH1B2 FP inh: 1.5; PAFAH2 inh: 68.0*; PAFAH2 confirm: 64.3*

How did Cc1n[nH]c(=O)c2c(NC(=O)CSc3nc4ccccc4c(=O)n3C(C)C)oc(C)c12 do in these assays?
pPAFAH inh: -1.8; PP5 inh: 0.2; PAFAH1B3 FP inh: 9.8; PP1 inh: -1.6; PAFAH1B2 FP inh: 3.2; PAFAH2 inh: 1.9

How did COc1ccc(/C=C/C(=O)OCC(=O)NCCC2=CCCCC2)cc1OC do in these assays?
pPAFAH inh: 5.5; PP5 inh: -2.1; PAFAH1B3 FP inh: -1.7; PP1 inh: -0.2; PAFAH1B2 FP inh: -1.7; PAFAH2 inh: 65.1*; PAFAH2 confirm: 50.3*

What do the screens show for `C=CCNC(=O)/C(C#N)=C/c1cc(Br)ccc1OC`?
pPAFAH inh: 0.7; PP5 inh: 0.6; PAFAH1B3 FP inh: -1.9; PP1 inh: -0.3; PAFAH1B2 FP inh: -5.0; PAFAH2 inh: 32.9*; PAFAH2 confirm: 16.1

Results for Cc1cc(C(=O)OCC(=O)NCc2ccccc2Cl)c(C)o1 ?
pPAFAH inh: 1.9; PP5 inh: -1.5; PAFAH1B3 FP inh: 0.4; PP1 inh: 1.7; PAFAH1B2 FP inh: 2.5; PAFAH2 inh: 50.8*; PAFAH2 confirm: 50.2*

How did CC(C)(C)NC(=O)[C@@H]1CN(Cc2cccnc2)CCN1C[C@@H](O)C[C@@H](Cc1ccccc1)C(=O)N[C@H]1c2ccccc2C[C@H]1O do in these assays?
pPAFAH inh: 0.6; PP5 inh: -2.2; PAFAH1B3 FP inh: 15.4; PP1 inh: -0.6; PAFAH1B2 FP inh: -0.2; PAFAH2 inh: 5.3

How did COc1ccc2cc(/C=C/C(=O)N3CCN(CC(=O)N4CCCCCC4)CC3)ccc2c1 do in these assays?
pPAFAH inh: -7.6; PP5 inh: 1.2; PAFAH1B3 FP inh: -5.0; PP1 inh: 0.4; PAFAH1B2 FP inh: -0.4; PAFAH2 inh: 5.8

Source: PubChem
